Source: PubChem
Rows were chosen to be rich in hits. Some 18% of all compounds tested hit in one or more screens of this group.
HepG2 tox: counter-screen for TGF-b inhibitors: cytotoxicity in HepG2 cells; hit rate 0.76% among 410,000; Potency, µM (doses to about 46.1 µM), for the others: top-dose activity change, negative = cytotoxicity, usual class: cytotoxic; HepG2 CAGA-GFP viability, ATP luminescence, 18 h; AID 588856; also: potency is read from the fitted curve at half-maximal effect
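CellTiter-Glo luminescence gave cytotoxicity after 18 hours at 37 degrees C. The cells were HepG2 CAGA-GFP in 1% FBS DMEM, stimulated with 500 pg/mL TGF-beta after compound addition. %Activity was normalised to no-cell wells (complete cell-killing) and DMSO (no toxicity), and curves were fitted and classified.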
IL-1B inflam inh: blocks inflammasome-driven IL-1 beta release; THP-1 LPS/ATP IL-1B secretion, AlphaLISA, 16 h; hits give low values; AID 743279; hit rate 4.7% among 360,000; activity change, % at 57.5 µM; in the data active = activity change below about -50%; inconclusive = mostly about -30% to -49%; also: % is scaled to controls: 0 for no effect and ±100 for the full control effect
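THP-1 cells pretreated 1 hr with compounds (up to 57.5 uM final), then stimulated with LPS (250 ng/mL final) plus ATP (1.25 mM final); secreted IL-1B measured by AlphaLISA after 16 hr, decreased signal indicating inhibition.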
TDP1 inh: blocks human tyrosyl-DNA phosphodiesterase 1 | AID 485290 | Potency, µM (series often up to 130 µM), for inactives: top-dose activity change, negative = inhibition, usual class: inhibitors | recombinant TDP1, AlphaScreen DNA substrate cleavage | hit rate 0.28% among 350,000; also: potency is read from the fitted curve at half-maximal effect; % is scaled to controls: 0 for no effect and ±100 for the full control effect; nearly all actives have a fitted effect of over 40% in size
Target sequence (Q9NUW8 whole entry, looked up): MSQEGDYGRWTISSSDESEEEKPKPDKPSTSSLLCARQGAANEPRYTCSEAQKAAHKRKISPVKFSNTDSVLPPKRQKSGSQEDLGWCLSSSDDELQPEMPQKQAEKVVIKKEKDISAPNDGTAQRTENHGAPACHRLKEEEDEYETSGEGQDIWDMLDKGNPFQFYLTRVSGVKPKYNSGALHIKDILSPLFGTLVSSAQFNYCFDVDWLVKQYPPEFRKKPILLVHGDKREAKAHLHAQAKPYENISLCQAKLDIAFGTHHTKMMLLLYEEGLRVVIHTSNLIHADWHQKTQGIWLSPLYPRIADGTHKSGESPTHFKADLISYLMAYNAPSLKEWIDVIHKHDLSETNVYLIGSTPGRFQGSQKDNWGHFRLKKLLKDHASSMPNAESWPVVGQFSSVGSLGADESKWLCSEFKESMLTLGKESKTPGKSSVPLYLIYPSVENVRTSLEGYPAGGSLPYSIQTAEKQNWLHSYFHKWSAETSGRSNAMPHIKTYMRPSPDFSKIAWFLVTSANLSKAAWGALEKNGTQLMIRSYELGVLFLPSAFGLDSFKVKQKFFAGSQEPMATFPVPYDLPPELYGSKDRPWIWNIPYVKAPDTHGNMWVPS
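Recombinant human Tdp1 (E. coli-expressed, 1 nM final) preincubated with compounds 15 min at room temperature, then 5'-biotin/3'-phosphotyrosine-FITC DNA substrate (15 nM final) added for 5 min. AlphaScreen beads (10 ug/ml final) added 10 min; cleavage lowers signal.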
TDP1 cell noCPT: qHTS for Inhibitors of human tyrosyl-DNA phosphodiesterase 1 (TDP1): qHTS in cells in absence of CPT | DT40 Tdp1-/- hTDP1 cells, no CPT, ATP luminescence, 48 h | Potency, µM (highest dose often 46.2 µM), for the others: at the highest dose activity change, negative = growth inhibition, hits mostly inhibitors | hit rate 15% among 420,000 | AID 686978, 2013; also: potency is read from the fitted curve at half-maximal effect; % is scaled to controls: 0 for no effect and ±100 for the full control effect; nearly all actives have a fitted effect of over 55% in size
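No-CPT arm: Tdp1-/-;hTDP1 DT40 cells (400/well) plus compounds, incubated ≥48 hr at 37 °C. Readout CellTiter-Glo luminescence.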
TDP1 cell CPT: DT40-hTDP1 cell growth loss with CPT | Potency, µM (doses to about 46.2 µM), without a hit: top-dose activity change, negative = growth inhibition, hits mostly inhibitors | hit rate 12% among 420,000 | chicken DT40 Tdp1-/-;hTDP1 cells + 20 nM CPT, ATP luminescence, 48 h; also: potency is read from the fitted curve at half-maximal effect; % is scaled to controls: 0 for no effect and ±100 for the full control effect; nearly all actives have a fitted effect of over 55% in size
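Chicken DT40 Tdp1-/- cells complemented with human TDP1, 400 cells/well, exposed to compounds plus 20 nM camptothecin for at least 48 h at 37 C; viability read as ATP content by CellTiter-Glo luminescence.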
TGFb inhibitor: inhibitors of TGF-b signaling | Potency, µM (series often up to 46.1 µM), without a hit: at the top dose activity, negative = inhibition, hits mostly inhibitors | HepG2 CAGA-GFP TGF-b/SMAD3 reporter, GFP fluorescence, 18 h; TGF-beta stimulated, 500 pg/mL final | AID 588855 | hit rate 1.2% among 410,000; also: potency is read from the fitted curve at half-maximal effect; % is scaled to controls: 0 for no effect and ±100 for the full control effect; nearly all actives have a fitted effect of over 65% in size
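TGF-beta reporter screen: HEPG2 CAGA-GFP, 1% FBS, 500 pg/mL TGF-beta final, 18 h; per-cell GFP summed per well; curves fitted and categorized by class.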
Starred values were filed as active, the others as inactive; u = inconclusive; x = not tested or not shown. Unless noted, calls follow the shape of the dose curve; as a rule, active = well fitted curve in the direction sought with a large enough effect; inconclusive = small, poorly fitted or top-dose-only effect, or another doubt; inactive = no such curve, though single readings can be large; an effect the other way counts as inactive or inconclusive.

SMILES	HepG2 tox	IL-1B inflam inh	TDP1 inh	TDP1 cell noCPT	TDP1 cell CPT	TGFb inhibitor
CN(C)c1ccc(C(=O)Nc2sc(Nc3ccccc3)nc2C(N)=O)cc1	-55%	x	-3%	7.3µM*	u	-29%
O=C(CCC1N=C2c3ccccc3N=C(SCc3ccc(Cl)cc3)N2C1=O)NCc1cccs1 (configuration not stated)	2%	x	-2%	u	u	8%
CCc1ccc(NC(=O)Cn2nnc(C(=O)NCc3cccs3)c2N)cc1	4%	13	1%	1%	5%	3%
O=C(Nc1ccncc1)c1ccc(C(=O)Nc2ccncc2)cc1	6%	9	3%	-28%	-28%	-2%
COc1ccc(CCOC(=O)c2ccc(N)c([N+](=O)[O-])c2)cc1	-13%	-4	6%	-19%	u	-8%
COc1cc([N+](=O)[O-])ccc1NC(=O)Nn1cnnc1	3%	0	3%	23%	1%	-5%
CCCCC[C@H](O)/C=C/C1C(=O)C=C[C@H]1C/C=C\CCCC(=O)OC (some centres not stated)	-76%	-102*	x	7.3µM*	5.8µM*	22µM*
CCOc1ccccc1NC(=O)c1cc2c(=O)oc3ccccc3c2s1	1%	x	4%	-19%	-8%	-23%
CN(C)c1ccc(C(C(=O)NC2CCCCC2)N(Cc2ccco2)C(=O)c2snc(C(N)=O)c2N)cc1 (configuration not stated)	-22%	-72*	14%	9.2µM*	u	5%
CCOC(=O)CC1C(=O)NCCN1C(=S)NC(=O)c1ccc(C)c(Br)c1 (configuration not stated)	-14%	-16	x	5.2µM*	5.8µM*	-6%
COc1ccccc1NC(=O)CSc1nc2nccnc2c(=O)n1CCc1c[nH]c2ccccc12	-7%	x	5%	15µM*	18µM*	-12%
COc1ccc(-c2nn(-c3ccccc3)cc2/C=C/C(=O)OCC(=O)Nc2ccccc2C#N)cc1	-30%	4	-3%	23µM*	7.3µM*	-19%
CCN(CCO)c1nc(SC)nc2c1sc1nc(-c3ccco3)c3c(c12)CCC3	-24%	19	4%	7%	-2%	u
O=C(CN(Cc1ccccc1)C(=O)c1cc2c(s1)CCC2)NCc1cccs1	-2%	u	0%	u	-24%	0%
C=CCn1c(SCc2ccccc2Cl)nnc1-c1sc2nc(C)cc(C)c2c1N	14%	-12	1%	23µM*	u	22%
CC1CN(C(=O)Nc2ccc(C(=O)NCc3cccc(F)c3)cc2)c2ccccc2S1 (configuration not stated)	2%	x	3%	18µM*	u	-25%
COc1ccc(-c2[nH]c(-c3ccc(O)cc3)nc2-c2ccccc2)cc1	-75%	x	12%	u	15µM*	-38%
Nc1nc2c(ncn2COC(CO)CO)c(=O)[nH]1	2%	3	-3%	2.6µM*	1.3µM*	-2%
CC1(C(=O)NS(=O)(=O)c2ccc(Cl)s2)CCN1C(=O)CCc1ccccc1 (configuration not stated)	13%	20	x	-10%	-29%	47%
O=C(CSc1nnc(-c2ccco2)n1Cc1ccccc1)NCc1ccccc1	2%	-8	7%	u	-30%	-5%
CCCCn1cnc2c(SCc3ccccn3)nc(N)nc21	4%	-75*	x	-1%	9%	31%
CCn1nc(C)c(CCN(C)C(=O)Nc2ccc(C)c(Cl)c2)c1C	-25%	x	1%	u	u	u
CCOc1ccc(CNCCCSc2nnnn2C)cc1OC	-3%	x	6%	-18%	1%	-6%
CCOc1ccc(NCC(=O)c2ccc(C)cc2)cc1	-13%	-81*	3%	u	u	1%
COc1ccc(OC)c(NC(=O)c2ccccc2N(Cc2ccccc2)S(C)(=O)=O)c1	-12%	u	1%	u	15µM*	7%
SMILES	HepG2 tox	IL-1B inflam inh	TDP1 inh	TDP1 cell noCPT	TDP1 cell CPT	TGFb inhibitor
Cc1ccccc1S(=O)(=O)NCc1cccnc1	-7%	0	0%	-15%	-5%	0%
Cc1cccc(N2CCN(C(=O)[C@H](C)N3C(=O)C4CC=CCC4C3=O)CC2)c1C (some centres not stated)	-9%	-15	0%	26µM*	23µM*	0%
COC(=O)c1sccc1NS(=O)(=O)c1ccccc1[N+](=O)[O-]	0%	3	0%	-19%	5%	-19%
COc1cccc(N(C(=O)c2snc(C(N)=O)c2N)C(C(=O)NCc2ccccc2)c2ccc(O)cc2)c1 (configuration not stated)	1%	-53*	9%	18µM*	u	1%
COc1ccc(NC(=O)c2ccc(NC(=O)CN3CCN(c4ccccc4OC)CC3)cc2)cc1	-23%	68	x	18µM*	u	-12%
O=C(Nc1cc(C(F)(F)F)ccc1Cl)C(O)Cc1ccccc1 (configuration not stated)	x	x	-6%	x	x	x
CCOc1ccc(C2CC(=O)NC3=C2C(=O)CCC3)cc1 (configuration not stated)	-1%	-16	0%	9%	0%	-10%
CSc1nc(C)c2c(n1)N(c1ccc(F)cc1)CC2	-4%	-13	-2%	u	-2%	24%
Cc1ccccc1NC(=O)c1ccc(N/N=C/c2ccccc2O)c([N+](=O)[O-])c1	-17%	1	1%	10µM*	8.2µM*	-7%
CC(=O)N1c2ccc(S(=O)(=O)N3CCC(C(=O)N4CCN(c5cccc(C(F)(F)F)c5)CC4)CC3)cc2CC1C (configuration not stated)	-31%	-30	2%	2.3µM*	8.2µM*	u
O=C(NCCCSc1ccccc1)c1cnc(Cl)c(Cl)c1	3%	-94*	x	-25%	-27%	6%
CCN1CC(CN(C)Cc2cn(-c3cccc(C)c3)nc2-c2cccc(F)c2)CC1=O (configuration not stated)	-72%	u	0%	18µM*	16µM*	u
